The results in this text go back to PubChem BioAssay (NCATS).

A short description of the experiment: High-throughput drug toxicity screening in the BPDCN cell line Cal-1 (AID 1224825). Particulars: Cal-1 BPDCN cell viability, qHTS; at 45.8 µM (top of the series) unless noted. From the text: Blastic plasmacytoid dendritic cell neoplasm (BPDCN) is a rare, aggressive and largely incurable hematologic malignancy originating from plasmacytoid dendritic cells (pDCs). Although an initial response to chemotherapy is common, BPDCN prognosis is extremely poor and most patients relapse with drug-resistant disease leading to a median overall survival of ~1 year after diagnosis. To explore novel potential therapeutic strategies in BPDCN, we performed a high-throughput drug toxicity screening in BPDCN cell liens, using of a library of 1,912 small molecules, enriched for compounds that are either approved or in early stages of development for cancer therapy.
A total of 500 exponentially growing Cal-1 cells were seeded per well in 5 uL of media (RPMI + Glutamine, without phenol red plus10% FBS and 1X Pen/Strep) into 1536-well solid white high base tissue culture treated Greiner One Bio Plates (789173-F), using a multidrop combi dispenser and a small sterile cassette. Compounds and controls totaling 23nL per well (negative control DMSO and positive control 9.2 uM Bortezomib-final) were immediately added to the plates using a 1536 head pin tool from Kalypsys. The plates were then covered with stainless steel gasket lids from Kalypsys and incubated for 48 hours at 37C under 95% relative humidity with 5% CO2. After 48 hours, the plates were removed and allowed to reach room temperature before 3 uL of Cell Titer Glo reagent (Promega) were added using an Aurora Flying Reagent Dispenser Bioraptor. The plates were then spun at 1000 rpms to remove bubbles and incubated for 15 minutes at room temperature before reading on a ViewLux using a luminescent filter with a 10 second exposure. The relative luciferase units were used to calculated percent activity using DMSO as 100% and Bortezomib as 0%.
For the compound `N#Cc1ccc(Oc2ccc3c(c2)COB3O)cc1`, the viability (% of control) is 98.9%.
Turning to `COc1ccc(-c2ccc3ncc4c(c3c2)n(-c2ccc(N3CCNCC3)c(C(F)(F)F)c2)c(=O)n4C)cn1`, the viability (% of control) was found to be 0.939%.
On to `O=C(O)C1=CC(O)C(O)[C@H](O)C1` (stereo not given in full), for which the viability (% of control) was 105%.
On to `O=[N+]([O-])c1ccc(Nc2ccccc2-c2ccccc2)c2nonc12`, for which the viability (% of control) turned out to be 88.7%.
The result for `CCCCCCCCCCCCCC(=O)N[C@H](CO)[C@H](O)c1ccc([N+](=O)[O-])cc1` reads 5.68%; that for `O=S(=O)(NCCNCC=Cc1ccc(Br)cc1)c1cccc2cnccc12`, 57.7%; that for `CN(C)N=Nc1nc[nH]c1C(N)=O`, 121%.
On to `Cc1c(-c2cccc3c(CCCOc4cccc5ccccc45)c(C(=O)O)n(Cc4cccnc4)c23)c(COc2ccc(N3CCN([S+](=O)([O-])N(C)C)CC3)cc2)nn1C`, for which the viability (% of control) came to 86.1%.
The result for `C[C@]12CC[C@@H]3c4ccc(O)cc4CC[C@H]3[C@H]1[C@@H](O)[C@@H](O)[C@H]2O` reads 44.4%; that for `Cc1nc(NC(=O)N2CCC[C@@H]2C(N)=O)sc1-c1csc(C(C)(C)C)n1`, 55.1%; that for `Cc1cc(OCCCS(C)(=O)=O)cc(C)c1-c1cccc(COc2ccc3c(c2)OC[C@H]3CC(=O)O)c1`, 91.1%.
Consider `C[C@]12CCC3=C4CCC(=O)C=C4CC[C@@H]3[C@H]1CC[C@@]2(O)CC#N`, for which the viability (% of control) was 107%.
As for `O=C(Nc1ccccc1)Nc1ccc(-c2ccc(C(=O)[C@H]3CCC[C@H]3C(=O)O)cc2)cc1`, the viability (% of control) amounted to 107%.
With `Nc1ncnc2c1ncn2[C@@H]1O[C@H](CO)[C@@H](O)[C@@H]1O`, the viability (% of control) is 18.3%.
Turning to `N#CC(=C1Nc2ccccc2S1)c1ccnc(OCc2ccc(CN3CCOCC3)cc2)n1`, the viability (% of control) came out at 2.57%.
Turning to `O=c1cc(-c2ccc(O)c(O)c2)oc2cc(O)cc(O)c12`, the viability (% of control) was found to be 68.6%.
For `Clc1ccc(C2(c3ccc(-c4cn[nH]c4)cc3)CCNCC2)cc1`, the viability (% of control) amounted to 10.8%.
For the compound `Fc1ccc(CNc2ncnc3ccc(F)cc23)cc1`, the viability (% of control) turned out to be 93.2%.
In the case of `COc1cc2c(cc1OC)[C@@H]1Cc3ccc(OC)c(OC)c3CN1CC2`, the viability (% of control) worked out at 20.2%.
With `CCC(=C(c1ccc(O)cc1)c1ccc(OCCNC)cc1)c1ccccc1`, the viability (% of control) is 4.15%.
Take `Cc1cc2nc3c(=O)[nH]c(=O)nc-3n(CC(O)C(O)C(O)CO)c2cc1C` (stereo not given): the viability (% of control) stood at 101%.
As to `NC1(C(=O)N[C@@H](CCO)c2ccc(Cl)cc2)CCN(c2ncnc3[nH]ccc23)CC1`, the viability (% of control) came out at 27.4%.
For `CCc1cc(-c2n[nH]c(C)c2-c2ccc3c(c2)OCCO3)c(O)cc1O`, the viability (% of control) stood at 9.12%.
The result for `CNc1nc(-c2ccc3c(N)n[nH]c3c2)cc(N2C[C@@H](C(=O)NC3CCCCC3)CC[C@@H]2C)n1` reads 18.1%.
Next, `CC(C)(OCc1nn(Cc2ccccc2)c2ccccc12)C(=O)O`: 109%; `CN1c2ccccc2C(=O)N2CCc3c([nH]c4ccccc34)C21` (stereo not given): 97%; `COc1ccc2cc1Oc1ccc(cc1)C[C@H]1c3cc(c(OC)cc3CCN1C)Oc1c(OC)c(OC)cc3c1[C@H](C2)N(C)CC3`: 94.6%.
For `COc1nccc(-c2c(-c3ccc(F)cc3)ncn2C2CCC(O)CC2)n1` (stereo not given), the viability (% of control) was determined as 43.4%.
Next, `CC[C@H](CC#N)OC(=O)N[C@@H](C)c1cccc(NC(=O)Nc2ccc(-c3cnco3)c(OC)c2)c1`: 18.6%; `Clc1ccc(COC(Cn2ccnc2)c2ccc(Cl)cc2Cl)c(Cl)c1` (stereo not given): 72.7%.
With `CCC(C)SSc1ncc[nH]1` (stereo not given), the viability (% of control) is 6.97%.
The result for `Cc1ccc2c(=O)c3cccc(CC(=O)O)c3oc2c1C` reads 50.1%.
`CN(C)CCOc1cc(-c2cn[nH]c2)ccc1NC(=O)C1COc2ccccc2O1` (stereo not given): the viability (% of control) came to 34.9%.
Regarding `Cc1ccc2c(c1)C(=O)[C@]1(O)CCN(c3ccccc3)C1=N2`, the viability (% of control) was 34.3%.
With `CC=C1C2C=C(C)CC1(N)c1ccc(=O)[nH]c1C2` (stereo not given), the viability (% of control) was determined as 128%.
In the case of `O=C(c1ccc(C(=O)N2CCC(N3CCCC3)CC2)c(Nc2ccccc2)c1)N1CCC(N2CCCC2)CC1`, the viability (% of control) came to 113%.
Next, `CC(C)Oc1cc(Nc2nc(N[C@@H](C)c3ccc(F)cn3)ncc2Cl)[nH]n1`: 15.5%.
The result for `COc1ccnc(CS(=O)c2nc3ccc(OC(F)F)cc3[nH]2)c1OC` (stereo not given) reads 108%; that for `Cc1ccccc1-n1c(Cn2nc(-c3cccc(O)c3)c3c(N)ncnc32)nc2cccc(C)c2c1=O`, 10.5%.
`CC1(COc2ccc3c(c2)ncn3-c2ccc3cccc(N4CCC(N)CC4)c3n2)COC1`: the viability (% of control) worked out at 3.06%.
